# Reference: PubChem BioAssay (NCATS)
# Inconclusive results are not listed. Activity calls are given as the source filed them. Calls come from the whole dose curve; as a rule, active = well fitted curve in the direction sought with a large enough effect; inconclusive = small, poorly fitted or top-dose-only effect, or another doubt; inactive = no such curve, though single readings can be large; an effect the other way counts as inactive or inconclusive.
# Experiment: Primary qHTS for inhibitors of nuclear receptor binding SET domain protein 2 (NSD2) in an isogenic RCH-ACV NSD2 p.E1099K mutant (9B) (AID 1645876)
# Settings: RCH-ACV NSD2 E1099K (9B) viability, CellTiter-Glo, 72 h; series mostly up to 44.9 µM; activity change, negative = viability loss: at the top concentration
# % is set by controls: 0 for no effect and ±100 for the full control effect.
# Note: nearly all actives have a fitted effect of over 70% in size.
row,SMILES,"activity change, negative = viability loss"
1,COC(=O)C1=COC(C)C2CN3CCC4(C(=O)Nc5ccccc54)C3CC12 (stereo unspecified),-20.7% (inactive)
2,CC1(C)C(=O)N(c2ccc(C#N)c(C(F)(F)F)c2)C(=O)N1CCCCO,-12.5% (inactive)
3,O=C1N[C@@H](Cc2ccccc2)CN2CCCC[C@@H]12,-21.6% (inactive)
4,CN1C(=O)CN=C(c2ccccc2Cl)c2cc(Cl)ccc21,-12.2% (inactive)

# Experiment: Primary qHTS for inhibitors of nuclear receptor binding SET domain protein 2 (NSD2) in an RCH-ACV wild type WT cells (2C) (AID 1645877); note: potency is the fitted concentration of half-maximal effect
# Settings: RCH-ACV (leukaemia line) NSD2 WT (2C) viability, CellTiter-Glo, 72 h; series mostly up to 44.9 µM; activity change, negative = cell killing: at the top concentration
SMILES,outcome,"activity change, negative = cell killing",Potency
C/C=C(/C)C1C=CC2CC(C)CC(C)C2C1/C(O)=C1\C(=O)NC(CC(C)(O)C(=O)O)C1=O (stereo unspecified),inactive [at 17.3 µM],–,–
CS[C@]1(CO)C(=O)N2[C@H]3C(=CC=C[C@@H]3O)C[C@@]2(SC)C(=O)N1C,inactive,–,–
CC1=CC2/C=C(\C)CCCC(O)/C=C/C(=O)OC23C(=O)NC(CC(C)C)C3C1C (stereo unspecified),–,-22% (inactive),–
COCC(C(=O)OC1CC2CCC(C1)N2C)c1ccccc1 (stereo unspecified),inactive,–,–
N#CC(O[C@@H]1O[C@H](CO)[C@@H](O)[C@H](O)[C@H]1O)c1ccccc1 (stereo partly specified),–,-7.95% (inactive),–
CC[C@H]1C2CC3[C@@H]4N(C)c5ccccc5[C@]45C[C@@H]([C@H]2[C@H]5O)N3[C@H]1O,–,3.18% (inactive),–
NC(=O)c1ncn2c1CN=C(c1ccccc1Br)c1cc(F)ccc1-2,–,0.958% (inactive),–
Cc1c(N2C(=O)[C@@H]3[C@H](O)CCN3C2=O)ccc(C#N)c1Cl,–,1.19% (inactive),–
CC(=O)O[C@@H]1[C@H]2CC[C@H]3[C@@](C)(O)[C@@H]4C[C@H](O)C(C)(C)[C@@]4(O)[C@H](O)C[C@@]13C[C@@]2(C)O,–,-6.35% [at 17.3 µM] (inactive),–
CC(=O)N1N=C(c2ccc(N)cc2)c2cc3c(cc2C[C@H]1C)OCO3,–,-22.9% (inactive),–
COc1ccc(CN(C(=O)[C@@H](N)Cc2c(C)cc(C(N)=O)cc2C)[C@@H](C)c2ncc(-c3ccccc3)[nH]2)cc1C(=O)O,–,-20.5% (inactive),–
CN1C2CCC1CC(OC(=O)N1Cc3ccccc3NC1=O)C2 (stereo unspecified),inactive,–,–
c1cncc(OC[C@@H]2CCN2)c1,–,-7.4% (inactive),–
Cc1c(Cl)c(OCC(=O)N2CCN(C)CC2)nc2sc(C(=O)NC3CC3)c(N)c12,–,-3.12% (inactive),–
CN1CCc2cc3c(cc2C1C1OC(=O)c2c1ccc1c2OCO1)OCO3 (stereo unspecified),–,4.23% (inactive),–
C#CCO[C@H]1CN2CCC1CC2,inactive,–,–
CC1CCCC(O)CC(=O)Cc2cc(O)cc(O)c2C(=O)O1 (stereo unspecified),–,-0.067% (inactive),–
CC1=CC2(O)/C=C/C(C)(O)C(O)C(O)/C=C/C(=O)OC23C(=O)NC(CC(C)C)C3C1C (stereo unspecified),–,-11% [at 17.3 µM] (inactive),–
C/C=C1/CN2CC[C@]34C(=Nc5ccc(OC)cc53)C2C[C@@H]1C4(CO)C(=O)OC (stereo partly specified),–,-14.3% (inactive),–
Cc1cccc(NC(=O)N[C@H]2CN(C)c3ccccc3C(c3ccccc3)=N2)c1,–,–,14500 nM (active)
CO[C@@H]1[C@H](O)[C@@H](O[C@@H]2C[C@H]3CC[C@@H]4C(CC[C@]5(C)[C@@H](C6=CC(=O)OC6)CC[C@]45O)[C@@]3(C)[C@H](O)C2)O[C@H](C)[C@@H]1O (stereo partly specified),–,–,159 nM (active)
C[C@@H]1CCC/C=C/[C@H]2C[C@@H](O)C[C@@H]2[C@@H](O)/C=C/C(=O)O1,–,–,409 nM (active)
C[C@]12CCC(=O)C=C1CC[C@@H]1[C@@H]2[C@@H](O)C[C@]2(C)C(=O)CC[C@@H]12,–,0.0535% (inactive),–
CCC(C)(O)C1(C(=O)O)COC(=O)C1 (stereo unspecified),inactive [at 91.9 µM],–,–
COC(=O)C1=COC(C)C2CN3CCC4(C(=O)Nc5ccccc54)C3CC12 (stereo unspecified),–,-18.4% (inactive),–
CC1(C)C(=O)N(c2ccc(C#N)c(C(F)(F)F)c2)C(=O)N1CCCCO,–,-6.05% (inactive),–
O=C1N[C@@H](Cc2ccccc2)CN2CCCC[C@@H]12,–,-23.3% (inactive),–
